The values below come from PubChem BioAssay AID463173 (ICCB-Longwood Screening Facility, Harvard Medical School, 2010).

The whole screen tested about 52,000 compounds, of which about 4,300 (8.3%) were called active. Many of the other results were omitted from the sample, so actives are more common in it than they were. Unmarked numbers belong to inactive results. Rule as the data show it: active = survival mostly below about 52% (no sharp cut-off); inactive = mostly above about 56%.

For this assay, the system named is DeltatarO mutant. In words: growth inhibition of S. aureus wild type versus tarO mutant, primary screen, teichoic acid synthesis inhibitors, RN4220, OD600 (AID 463173). The note with it: OD600, 18 h, hits give low values, screened at 18.75 µg/mL (by protocol).
`CCCCNC(=O)c1ccc2c(=O)n(-c3ccccc3)c(=O)[nH]c2c1`: the survival is 80%.
On to `COc1ccccc1C(=O)Nc1ccc(-c2nc3ccccc3s2)c(C)c1`, for which the survival was 83%.
The result for `CCc1cccc(N2C(=O)CSC23C(=O)Nc2ccccc23)c1` (stereo not drawn) reads 85%.
As for `Cc1ccc(-c2nc(S(=O)(=O)c3ccc(C)cc3)c(SCC(=O)NC3CCCCC3)o2)cc1`, the survival was 51%.
With `O=[N+]([O-])c1cc(-c2nc(-c3ccccc3)no2)ccc1NCc1cccnc1`, the survival is 47% (active).
With `Cc1ccc(NC(=O)C(=O)NCCc2sc(-c3ccc(Cl)cc3)nc2C)cc1C` the figure was 104%; with `CCN(CC)S(=O)(=O)c1ccc2c(c1)nc(CN(C)C(=O)Nc1ccc(C)c(Cl)c1)n2C`, 86%.
With `COc1ccc(C(=O)Nc2cccc(-c3nc4cccnc4s3)c2C)c(OC)c1`, the survival is 103%.
With `CC(C)Oc1ccc(CNS(=O)(=O)c2cnc(N)nc2)cc1` the figure was 115%.
With `Nc1nnc(SCC(=O)C2CC2)s1` the figure was 80%.
As for `COc1ccc(Cn2ccc3nc(C)c(C(=O)N4CCN(c5ccccc5F)CC4)cc3c2=O)cc1`, the survival is 63%.
For `Cc1cc(SCCN2CCOCC2)nc2ccccc12`, the survival is 68%.
With `COc1ccc(CNC(=O)c2c3c(nc4ccccc24)C(=O)N(C2CCCCC2)C3)c(OC)c1`, the survival is 32% (active).
`CCCN1C(=O)C(Cc2nc3ccccc3c(=O)n2-c2ccccc2)c2cc(C)ccc21` (stereo not drawn): the survival was 68%.
For `Cc1ccc(Nc2c(-c3ccccc3O)nc3cc(C)ccn23)cc1`, the survival was 78%.
With `O=C(CNC(=O)c1ccccc1)OCc1cc(=O)n2nc(C3CCCCC3)sc2n1` the figure was 90%; with `CCCCOCc1cc(CN2CCN(c3cccc(Cl)c3)CC2)c(O)c2ncccc12`, 83%.
With `Cc1ccc2cccc(NC(=O)C(C)Oc3ccc(Cl)cc3Cl)c2n1` (stereo not drawn), the survival was -2% (active).
With `COc1ccc(-n2ccnc(NCc3ccccc3Cl)c2=O)cc1OC`, the survival is 81%.
With `CSc1ncc(Cl)c(C(=O)Nc2nc3ccc(F)cc3s2)n1` the figure was 98%; with `Cc1cc(OC(=O)c2cc(-c3ccc4c(c3)OCCO4)on2)ccc1Cl`, -1% (active); with `COc1cccc(C(c2nnnn2CCC(C)C)N2CCN(c3cccc(C)c3C)CC2)c1OC` (stereo not drawn), 82%.
The result for `CC(C)(C)OC(=O)N1CCC(c2nnc(SCc3ccccc3F)o2)CC1` reads 57%.
